About 21,000 targets were measured; listed, in parts, are those with the largest changes and a random draw of the rest.
Compound: Cc1cc(ccc1-c1ccccc1)C(=O)N1CCCN(CC1)C(=O)CCl [compound 10]
Assay: probe-labelled cysteine peptide fold change vs DMSO (competition) (log2 fold change); higher = less target engagement (more negative = stronger competition)
Details: THP-1, incubation time: 4 h
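Also: competitive profiling in live THP-1 cells: cysteine peptides tagged with an iodoacetamide desthiobiotin (IA-DTB) probe, intensity after compound treatment relative to DMSO-treated cells.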

Chain of UniProt P0DPI2 (P0DPI2 whole entry, looked up): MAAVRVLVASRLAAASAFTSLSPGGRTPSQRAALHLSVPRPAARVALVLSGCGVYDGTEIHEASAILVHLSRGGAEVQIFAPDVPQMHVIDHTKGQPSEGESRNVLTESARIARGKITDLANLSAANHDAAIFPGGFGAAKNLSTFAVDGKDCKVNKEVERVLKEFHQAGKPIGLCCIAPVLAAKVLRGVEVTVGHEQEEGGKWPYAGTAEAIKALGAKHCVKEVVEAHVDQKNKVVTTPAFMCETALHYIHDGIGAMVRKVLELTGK
Chain of UniProt Q13439 (Q13439 whole entry, looked up): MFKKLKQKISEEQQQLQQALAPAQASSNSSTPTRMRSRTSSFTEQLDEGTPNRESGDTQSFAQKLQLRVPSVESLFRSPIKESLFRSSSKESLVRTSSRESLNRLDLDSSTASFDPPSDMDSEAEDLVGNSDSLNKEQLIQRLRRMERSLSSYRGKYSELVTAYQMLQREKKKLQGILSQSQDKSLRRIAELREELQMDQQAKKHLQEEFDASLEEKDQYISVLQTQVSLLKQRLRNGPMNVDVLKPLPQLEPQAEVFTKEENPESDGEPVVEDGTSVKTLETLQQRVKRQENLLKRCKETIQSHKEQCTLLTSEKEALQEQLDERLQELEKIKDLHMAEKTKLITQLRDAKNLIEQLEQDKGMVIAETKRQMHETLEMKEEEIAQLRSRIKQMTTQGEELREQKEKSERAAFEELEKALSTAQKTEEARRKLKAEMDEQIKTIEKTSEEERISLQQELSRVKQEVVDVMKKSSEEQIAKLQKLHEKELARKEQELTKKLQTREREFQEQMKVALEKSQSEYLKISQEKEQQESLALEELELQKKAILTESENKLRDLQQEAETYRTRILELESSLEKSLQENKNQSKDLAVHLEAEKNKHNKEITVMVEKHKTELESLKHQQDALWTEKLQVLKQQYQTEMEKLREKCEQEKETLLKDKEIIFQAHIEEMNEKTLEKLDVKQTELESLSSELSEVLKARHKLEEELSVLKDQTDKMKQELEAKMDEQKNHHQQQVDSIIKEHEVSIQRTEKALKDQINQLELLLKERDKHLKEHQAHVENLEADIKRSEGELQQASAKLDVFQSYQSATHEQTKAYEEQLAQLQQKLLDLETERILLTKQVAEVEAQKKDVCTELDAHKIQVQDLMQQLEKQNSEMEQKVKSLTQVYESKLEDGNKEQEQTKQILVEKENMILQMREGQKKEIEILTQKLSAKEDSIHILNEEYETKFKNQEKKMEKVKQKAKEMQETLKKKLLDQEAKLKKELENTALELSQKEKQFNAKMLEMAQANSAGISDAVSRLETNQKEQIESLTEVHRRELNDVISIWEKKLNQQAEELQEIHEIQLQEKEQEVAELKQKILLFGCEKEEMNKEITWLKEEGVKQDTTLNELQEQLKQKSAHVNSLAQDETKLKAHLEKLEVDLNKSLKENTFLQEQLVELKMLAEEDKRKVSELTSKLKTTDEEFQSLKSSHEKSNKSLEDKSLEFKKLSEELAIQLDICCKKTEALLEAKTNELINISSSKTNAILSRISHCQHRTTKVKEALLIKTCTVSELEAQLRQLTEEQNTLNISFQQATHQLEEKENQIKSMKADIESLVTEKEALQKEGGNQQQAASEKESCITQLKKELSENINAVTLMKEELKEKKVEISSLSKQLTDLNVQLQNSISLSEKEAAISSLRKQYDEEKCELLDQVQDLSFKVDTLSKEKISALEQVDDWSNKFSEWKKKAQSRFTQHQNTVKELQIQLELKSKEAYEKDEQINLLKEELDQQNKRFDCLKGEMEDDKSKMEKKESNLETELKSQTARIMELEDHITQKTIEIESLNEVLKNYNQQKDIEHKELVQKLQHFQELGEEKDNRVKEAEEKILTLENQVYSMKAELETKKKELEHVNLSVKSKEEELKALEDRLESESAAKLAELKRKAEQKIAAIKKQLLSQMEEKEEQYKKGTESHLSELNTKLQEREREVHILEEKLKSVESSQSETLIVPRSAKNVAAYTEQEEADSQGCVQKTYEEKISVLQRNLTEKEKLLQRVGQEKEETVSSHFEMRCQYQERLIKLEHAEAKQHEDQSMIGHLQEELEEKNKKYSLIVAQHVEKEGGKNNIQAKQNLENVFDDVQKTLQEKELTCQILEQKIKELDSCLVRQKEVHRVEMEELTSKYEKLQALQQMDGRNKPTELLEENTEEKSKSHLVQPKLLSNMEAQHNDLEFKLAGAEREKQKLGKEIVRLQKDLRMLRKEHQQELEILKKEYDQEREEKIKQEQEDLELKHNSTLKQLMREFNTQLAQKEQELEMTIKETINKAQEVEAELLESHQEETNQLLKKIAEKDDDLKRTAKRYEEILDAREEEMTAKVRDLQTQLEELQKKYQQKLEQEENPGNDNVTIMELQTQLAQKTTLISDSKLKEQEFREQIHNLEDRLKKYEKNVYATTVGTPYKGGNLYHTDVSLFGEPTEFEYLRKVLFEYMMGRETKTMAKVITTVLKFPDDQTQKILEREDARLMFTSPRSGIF
Chain of UniProt Q9BQS8 (Q9BQS8 whole entry, looked up): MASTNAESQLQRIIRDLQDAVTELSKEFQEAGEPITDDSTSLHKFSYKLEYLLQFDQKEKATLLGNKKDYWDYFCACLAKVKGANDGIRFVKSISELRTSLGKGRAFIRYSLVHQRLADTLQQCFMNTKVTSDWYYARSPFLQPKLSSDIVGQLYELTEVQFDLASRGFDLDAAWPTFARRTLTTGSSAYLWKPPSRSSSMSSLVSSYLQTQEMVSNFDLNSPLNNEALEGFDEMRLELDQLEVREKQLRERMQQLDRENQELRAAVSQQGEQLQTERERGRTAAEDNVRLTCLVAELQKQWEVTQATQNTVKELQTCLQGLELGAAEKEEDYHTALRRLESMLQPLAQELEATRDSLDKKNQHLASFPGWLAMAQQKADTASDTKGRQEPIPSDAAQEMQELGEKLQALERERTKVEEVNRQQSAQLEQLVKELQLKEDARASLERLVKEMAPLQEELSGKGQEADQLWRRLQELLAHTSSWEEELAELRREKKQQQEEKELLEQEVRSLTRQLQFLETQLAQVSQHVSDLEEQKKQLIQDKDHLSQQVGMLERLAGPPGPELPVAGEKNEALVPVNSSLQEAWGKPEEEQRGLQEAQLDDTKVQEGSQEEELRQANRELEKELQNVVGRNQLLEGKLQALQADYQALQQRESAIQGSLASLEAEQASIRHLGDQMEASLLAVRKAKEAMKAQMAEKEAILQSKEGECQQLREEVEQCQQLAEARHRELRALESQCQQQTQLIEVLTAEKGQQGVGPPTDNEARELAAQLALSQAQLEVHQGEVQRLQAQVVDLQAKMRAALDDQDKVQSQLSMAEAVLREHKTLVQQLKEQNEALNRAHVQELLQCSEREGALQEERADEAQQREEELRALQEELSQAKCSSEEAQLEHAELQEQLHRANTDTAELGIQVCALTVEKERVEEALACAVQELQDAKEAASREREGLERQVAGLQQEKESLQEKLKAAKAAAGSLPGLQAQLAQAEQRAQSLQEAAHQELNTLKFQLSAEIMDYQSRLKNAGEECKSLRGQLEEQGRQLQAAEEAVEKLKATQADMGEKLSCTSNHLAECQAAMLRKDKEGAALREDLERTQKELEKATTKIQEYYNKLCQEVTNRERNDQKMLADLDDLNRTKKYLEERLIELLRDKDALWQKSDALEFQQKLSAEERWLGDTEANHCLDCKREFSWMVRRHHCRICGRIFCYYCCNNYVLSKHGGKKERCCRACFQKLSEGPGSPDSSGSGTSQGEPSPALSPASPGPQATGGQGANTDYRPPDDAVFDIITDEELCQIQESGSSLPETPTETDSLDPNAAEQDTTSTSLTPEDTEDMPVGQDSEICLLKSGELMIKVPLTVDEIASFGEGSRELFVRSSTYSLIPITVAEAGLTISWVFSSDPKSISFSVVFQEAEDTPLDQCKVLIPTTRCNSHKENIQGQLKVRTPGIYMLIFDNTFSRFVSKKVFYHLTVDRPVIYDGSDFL
Chain of UniProt Q9UQL6 (Q9UQL6 whole entry, looked up): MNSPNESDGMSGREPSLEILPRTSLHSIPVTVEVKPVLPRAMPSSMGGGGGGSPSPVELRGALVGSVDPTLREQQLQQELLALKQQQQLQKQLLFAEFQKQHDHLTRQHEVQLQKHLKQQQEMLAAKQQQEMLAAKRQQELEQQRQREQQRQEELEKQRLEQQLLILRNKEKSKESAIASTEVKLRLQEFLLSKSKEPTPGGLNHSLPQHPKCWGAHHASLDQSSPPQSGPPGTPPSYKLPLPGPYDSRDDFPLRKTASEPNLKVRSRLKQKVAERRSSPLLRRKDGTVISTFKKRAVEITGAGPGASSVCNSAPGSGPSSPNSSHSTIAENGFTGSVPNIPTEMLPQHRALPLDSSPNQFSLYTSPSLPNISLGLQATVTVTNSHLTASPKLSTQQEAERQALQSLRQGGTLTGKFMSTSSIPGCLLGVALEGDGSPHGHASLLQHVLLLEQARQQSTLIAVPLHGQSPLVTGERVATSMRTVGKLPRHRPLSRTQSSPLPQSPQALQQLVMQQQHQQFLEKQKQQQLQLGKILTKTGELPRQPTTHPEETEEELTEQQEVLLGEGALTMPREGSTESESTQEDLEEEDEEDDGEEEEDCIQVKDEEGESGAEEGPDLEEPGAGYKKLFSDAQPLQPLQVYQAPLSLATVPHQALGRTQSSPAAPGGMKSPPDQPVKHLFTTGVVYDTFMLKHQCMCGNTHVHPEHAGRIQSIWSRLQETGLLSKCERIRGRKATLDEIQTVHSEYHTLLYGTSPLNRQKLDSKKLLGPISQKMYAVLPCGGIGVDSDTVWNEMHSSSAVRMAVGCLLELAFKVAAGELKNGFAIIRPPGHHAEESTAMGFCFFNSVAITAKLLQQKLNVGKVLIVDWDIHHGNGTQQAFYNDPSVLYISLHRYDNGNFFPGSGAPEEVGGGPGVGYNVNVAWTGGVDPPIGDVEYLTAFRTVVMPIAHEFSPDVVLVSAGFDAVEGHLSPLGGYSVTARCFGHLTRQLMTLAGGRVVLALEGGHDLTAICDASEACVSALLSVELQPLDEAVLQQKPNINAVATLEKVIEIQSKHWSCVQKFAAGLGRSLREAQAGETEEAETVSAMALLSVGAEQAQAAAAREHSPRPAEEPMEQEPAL

“HDHD5_Q9BXW7_392_DLCFSPGLMEASHVVNDVNEAVQLVFRK (UniProt Q9BXW7)” was tested, and the “probe-labelled cysteine peptide fold change” value (10 µM) was -0.183 and the “probe-labelled cysteine peptide fold change” value (50 µM) was -1.22.

In the case of “GPC4_O75487_341_VFQGCGPPK (UniProt O75487)”, the “probe-labelled cysteine peptide fold change” value (10 µM) is reported as -0.24 and the “probe-labelled cysteine peptide fold change” value (50 µM) is reported as -0.0603.

For “GALNT7_Q86SF2_545_GFETAYCIDSMGK (UniProt Q86SF2)”, the “probe-labelled cysteine peptide fold change” value (10 µM) was -0.0613 and the “probe-labelled cysteine peptide fold change” value (50 µM) was 0.095.

For “HK3_P52790_190_CSGVEGQDVVQLLR (UniProt P52790)”, the “probe-labelled cysteine peptide fold change” value (10 µM) was 0.199 and the “probe-labelled cysteine peptide fold change” value (50 µM) was -0.106.

With “FYCO1_Q9BQS8_293_LTCLVAELQK (UniProt Q9BQS8)” the “probe-labelled cysteine peptide fold change” value (10 µM) was 0.0275 and the “probe-labelled cysteine peptide fold change” value (50 µM) was 0.224.

With “GOLGA2_Q08379_984_ERPGLGSNPCIPFFYR (UniProt Q08379)” the “probe-labelled cysteine peptide fold change” value (10 µM) was -0.149 and the “probe-labelled cysteine peptide fold change” value (50 µM) was -0.0471.

For “GEMIN5_Q8TEQ6_82_VSGFTFSHHPGQYNLCATSSDDGTVK (UniProt Q8TEQ6)”, the “probe-labelled cysteine peptide fold change” value (10 µM) was 0.193 and the “probe-labelled cysteine peptide fold change” value (50 µM) was 0.148.

For “HDAC10_Q969S8_23_LLWDDPECEIERPER (UniProt Q969S8)”, the “probe-labelled cysteine peptide fold change” value (10 µM) was -0.294 and the “probe-labelled cysteine peptide fold change” value (50 µM) was -0.208.

In the case of “GIT1_Q9Y2X7_576_KGVSASAVPFTPSSPLLSCSQEGSR (UniProt Q9Y2X7)”, the “probe-labelled cysteine peptide fold change” value (10 µM) is reported as -0.316 and the “probe-labelled cysteine peptide fold change” value (50 µM) is reported as -0.788.

“GTF3C4_Q9UKN8_376_CVPLYHPYQK (UniProt Q9UKN8)” was tested, and the “probe-labelled cysteine peptide fold change” value (10 µM) was 0.0788 and the “probe-labelled cysteine peptide fold change” value (50 µM) was 0.144.

“GOLGA4_Q13439_1085_ILLFGCEK (UniProt Q13439)” was tested, and the “probe-labelled cysteine peptide fold change” value (10 µM) was -0.11 and the “probe-labelled cysteine peptide fold change” value (50 µM) was 0.095.

With “GTF3C5_Q9Y5Q8_75_DPYCHPVCANR (UniProt Q9Y5Q8)” the “probe-labelled cysteine peptide fold change” value (10 µM) was 0.121 and the “probe-labelled cysteine peptide fold change” value (50 µM) was 0.621.

For “FHL2_Q14192_275_GFLTERDDILCPDCGK (UniProt Q14192)”, the “probe-labelled cysteine peptide fold change” value (10 µM) was 0.0254 and the “probe-labelled cysteine peptide fold change” value (50 µM) was -0.163.

“GNL1_P36915_365_YKDGVVTIGCVGFPNVGK (UniProt P36915)” was tested, and the “probe-labelled cysteine peptide fold change” value (10 µM) was -0.0143 and the “probe-labelled cysteine peptide fold change” value (50 µM) was -0.869.

With “GTPBP3_Q969Y2_188_QLDGELGHLCR (UniProt Q969Y2)” the “probe-labelled cysteine peptide fold change” value (10 µM) was -0.0966 and the “probe-labelled cysteine peptide fold change” value (50 µM) was -0.00935.

“GATD3B_A0A0B4J2D5_176+177_EFHQAGKPIGLCCIAPVLAAK<|>GATD3A_P0DPI2_176+177_EFHQAGKPIGLCCIAPVLAAK (UniProt P0DPI2)” was tested, and the “probe-labelled cysteine peptide fold change” value (10 µM) was -1.14 and the “probe-labelled cysteine peptide fold change” value (50 µM) was -2.38.

“HDAC5_Q9UQL6_982_CFGHLTR (UniProt Q9UQL6)” was tested, and the “probe-labelled cysteine peptide fold change” value (10 µM) was 0.138 and the “probe-labelled cysteine peptide fold change” value (50 µM) was -0.104.

Source: the supplement of paper PMC12067093, “Discovery and optimisation of a covalent ligand for TRIM25 and its application to targeted protein ubiquitination” (Chemical Science, 2025)
